# The supplement of paper PMC12645437, “Orthogonal IMiD-Degron Pairs Induce Selective Protein Degradation in Cells” (ACS Chemical Biology, 2025)
# Whole data set: some 8,300 sequences, median “log2 fold change of degron read counts, EGFP-low vs EGFP+ sorted cells (limma voom), compound-induced degradation” near -1.1, cut for the highest 2% near 3.2. Many of the other results were omitted from the sample, so the highest values are more common in it than they were.
# T1: CRBN, Q96SW2
# T1 chain: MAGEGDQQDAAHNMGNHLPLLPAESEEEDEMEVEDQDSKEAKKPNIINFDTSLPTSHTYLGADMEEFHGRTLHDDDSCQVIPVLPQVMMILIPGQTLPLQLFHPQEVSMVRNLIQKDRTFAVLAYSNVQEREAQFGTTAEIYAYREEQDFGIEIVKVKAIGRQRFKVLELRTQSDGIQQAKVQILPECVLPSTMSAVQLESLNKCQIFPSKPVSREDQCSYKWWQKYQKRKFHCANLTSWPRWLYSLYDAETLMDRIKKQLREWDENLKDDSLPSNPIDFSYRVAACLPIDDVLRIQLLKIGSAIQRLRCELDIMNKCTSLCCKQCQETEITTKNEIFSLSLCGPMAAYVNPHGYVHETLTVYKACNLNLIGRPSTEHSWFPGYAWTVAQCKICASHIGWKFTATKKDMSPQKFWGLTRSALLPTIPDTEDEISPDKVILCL
# Biological target: T1, CRBN, Q96SW2
# Experiment: log2 fold change of degron read counts, EGFP-low vs EGFP+ sorted cells (limma voom), compound-induced degradation; higher = more compound-induced degradation of the degron-EGFP fusion; degrons are variants of IKZF1/3 zinc finger 2; compound dose not given here
# Settings: Jurkat, 18 h
# [1] = compound: compound 19 (5-tert-butyl-thalidomide)
# [2] = compound: compound 22 (5-morpholino-thalidomide)
# [3] = compound: compound 33 (diphenyl IMiD analogue)
# 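Further: pooled lentiviral library of zinc finger degron-EGFP fusions in mCherry-positive Jurkat cells, FACS-sorted after compound exposure, with degron abundance counted by next-generation sequencing.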
Sequence,log2 fold change of degron read counts [1],log2 fold change of degron read counts [2],log2 fold change of degron read counts [3],log2 fold change of degron read counts (compound: thalidomide)
"FTCNQCGANFTQKGNLLRHIKL [46F_47T_49N_50Q_52G_53A_54N_55F_67L_, Q9UKT9]",-2.31,-1.9,-1.02,-1.51
"FCCEQCGAQFTQKGNLLRHIKL [46F_47C_49E_50Q_52G_53A_54Q_55F_67L_, Q9UKT9]",-0.606,-1.61,0.54,-0.701
"FFCDVCGAGFTQKGNLLRHIKL [46F_47F_49D_50V_52G_53A_54G_55F_67L_, Q9UKT9]",2.13,0.815,-0.261,-2.07
"FICEICGRFFTQKGNLLRHIKL [46F_47I_49E_50I_52G_53R_54F_55F_67L_, Q9UKT9]",-1.91,-1.81,-0.249,-0.59
"FRCNICGAFFTQKGNLLRHIKL [46F_47R_49N_50I_52G_53A_54F_55F_67L_, Q9UKT9]",-1.52,-1.67,-0.33,0.791
"FTCEQCGATFTQKGNLLRHIKL [46F_47T_49E_50Q_52G_53A_54T_55F_67L_, Q9UKT9]",-2.43,-0.729,0.386,0.407
"LCCPICGFTCTQKGNLLRHIKL [46L_47C_49P_50I_52G_53F_54T_55C_67L_, Q9UKT9]",2.3,2.71,3.14,3.38
"LDCPICGFTCTQKGNLLRHIKL [46L_47D_49P_50I_52G_53F_54T_55C_67L_, Q9UKT9]",1.14,0.297,1.7,2.41
"LNCPICGFTCTQKGNLLRHIKL [46L_47N_49P_50I_52G_53F_54T_55C_67L_, Q9UKT9]",2.24,1.48,1.4,1.99
"FFCNQCGHLFTQKGNLLRHIKL [46F_47F_49N_50Q_52G_53H_54L_55F_67L_, Q9UKT9]",-1.66,-2.07,-1.87,-1.3
"FSCDICGAAFTQKGNLLRHIKL [46F_47S_49D_50I_52G_53A_54A_55F_67L_, Q9UKT9]",2.34,2.19,1.4,0.487
"FICPICGAQFTQKGNLLRHIKL [46F_47I_49P_50I_52G_53A_54Q_55F_67L_, Q9UKT9]",-0.147,2.86,2.84,2.97
"FWCPICGAQFTQKGNLLRHIKL [46F_47W_49P_50I_52G_53A_54Q_55F_67L_, Q9UKT9]",3.01,3.69,2.52,1.76
"FRCPICGAQFTQKGNLLRHIKL [46F_47R_49P_50I_52G_53A_54Q_55F_67L_, Q9UKT9]",-0.000477,0.626,1.17,1.41
"FYCPICGAQFTQKGNLLRHIKL [46F_47Y_49P_50I_52G_53A_54Q_55F_67L_, Q9UKT9]",3.2,3.56,2.65,1.7
"FACPICGAQFTQKGNLLRHIKL [46F_47A_49P_50I_52G_53A_54Q_55F_67L_, Q9UKT9]",3.33,2.33,1.68,1.29
"FFCPICGAQFTQKGNLLRHIKL [46F_47F_49P_50I_52G_53A_54Q_55F_67L_, Q9UKT9]",3.07,3.66,2.49,1.8
"FMCPICGAQFTQKGNLLRHIKL [46F_47M_49P_50I_52G_53A_54Q_55F_67L_, Q9UKT9]",0.245,1.26,2.62,1.97
"FTCPICGAQFTQKGNLLRHIKL [46F_47T_49P_50I_52G_53A_54Q_55F_67L_, Q9UKT9]",0.221,2.57,2.32,3.06
"FKCPICGAQFTQKGNLLRHIKL [46F_47K_49P_50I_52G_53A_54Q_55F_67L_, Q9UKT9]",-0.0361,-1.47,-1.09,0.0895
"FSCPICGAQFTQKGNLLRHIKL [46F_47S_49P_50I_52G_53A_54Q_55F_67L_, Q9UKT9]",2.37,2.25,1.87,1.54
"FVCPICGAQFTQKGNLLRHIKL [46F_47V_49P_50I_52G_53A_54Q_55F_67L_, Q9UKT9]",0.269,3.03,2.65,2.8
"FECPICGAQFTQKGNLLRHIKL [46F_47E_49P_50I_52G_53A_54Q_55F_67L_, Q9UKT9]",-0.254,-0.469,2.11,2.88
"FWCEICGRSFTQKGNLLRHIKL [46F_47W_49E_50I_52G_53R_54S_55F_67L_, Q9UKT9]",0.727,1.06,0.626,-1.3
"FWCPVCGAFFTQKGNLLRHIKL [46F_47W_49P_50V_52G_53A_54F_55F_67L_, Q9UKT9]",2.23,2.56,1.97,0.614
"FICNVCGACFTQKGNLLRHIKL [46F_47I_49N_50V_52G_53A_54C_55F_67L_, Q9UKT9]",-2.35,-0.443,0.594,0.469
"FRCNQCGHHFTQKGNLLRHIKL [46F_47R_49N_50Q_52G_53H_54H_55F_67L_, Q9UKT9]",-2.62,-2.49,-2.68,-2.74
"FMCNVCGAVFTQKGNLLRHIKL [46F_47M_49N_50V_52G_53A_54V_55F_67L_, Q9UKT9]",-2.62,-1.87,0.807,-0.813
